Bioassay records (PubChem BioAssay)
A selection: hits, their analogues and other compounds. The true share with any hit is near 0.9%.
BJeLR viability – lowers viability of BJeLR cells; BJeLR fibroblasts viability, CellTiterGlo ATP luminescence, 48 h; HRASV12, hTERT and SV40 LT/ST transformed; viability loss activity score, % (no concentration beside the values); 30,000 tested, 0.64% active; in the data active = viability loss activity score above about 50%;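 note: higher score means fewer live cells and less ATP luminescence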
A1 inh – inhibitors of A1. MEF A1-2A-BIM cells, caspase-Glo luminescence, 3 h; percent of clofoctol signal, DMSO as zero. caspase activation, % (concentration not given with the values). 21,000 tested, 0.51% active. AID 2241;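 active = most replicate scores above 10, or exactly half above 10 with mean activity above 10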;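 note: effector caspase 3 and 7 activity cleaving a DEVD luciferin substrate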
Each line names hits and unclear results; the compound was inactive in the other large screens.

CC1(C)CC(=O)c2c(SCCOC(=O)c3ccccc3Cl)sc(C#N)c2C1	none
O=C1c2ccccc2O[C@@H](c2ccc(Cl)cc2)[C@@H]1O	none
CC(C)N1C(=O)CCC1C(=O)NCCc1ccc(Cl)cc1 (stereo not given)	none
O=C(/C=C/Sc1ccccn1)c1ccccc1	BJeLR viability 76
O=C1C(Nc2ccccc2)=CC(=O)c2ncccc21	BJeLR viability 69
CCc1c(C)c(C#N)c2nc3ccccc3n2c1N1CCN(CCO)CC1	none (no result: A1 inh)
COc1ccc(C(c2ccc3cccnc3c2O)N2CCOCC2)cc1 (stereo not given)	A1 inh 43
C[C@H]1CN([C@@H](C)CO)C(=O)c2cccc(NC(=O)Nc3ccccc3)c2O[C@@H]1CN(C)Cc1ccc(C(=O)O)cc1	none (no result: A1 inh)
COc1cc(Nc2nc(SCC(=O)c3ccc(O)c(O)c3)nc3ccccc23)cc(OC)c1	none
CO[C@@]12[C@H](COC(N)=O)C3=C(C(=O)C(C)=C(N)C3=O)N1C[C@@H]1N[C@@H]12	BJeLR viability 58.5
O=c1c(-c2ccc(O)cc2)coc2cc(O[C@@H]3O[C@H](CO)[C@@H](O)[C@H](O)[C@H]3O)cc(O)c12	none
COc1cccc2c1C(=O)c1c(O)c3c(c(O)c1C2=O)C[C@@](O)(C(=O)CO)C[C@@H]3OC1CC(N)C(O)C(C)O1 (stereo not given in full)	BJeLR viability 106, A1 inh 15
Cn1cccc1/C=C1\CCc2ccccc2C1=O	BJeLR viability 73 (no result: A1 inh)
Fc1ccc(CSc2nnc(SCc3ccccc3)s2)cc1	none
COc1ccc(C2Oc3c(OC)cc(/C=C/COC4OC(CO)C(O)C(O)C4O)cc3C2CO)cc1OC (stereo not given)	none
CC1=C(c2ccc(C)cc2)S(=O)(=O)NC1=NC1CCN(Cc2ccccc2)CC1	A1 inh 9.6
C[C@H]1CN([C@@H](C)CO)C(=O)c2cccc(NC(=O)Nc3ccc(C(F)(F)F)cc3)c2O[C@H]1CN(C)Cc1ccc(C(F)(F)F)cc1	none (no result: A1 inh)
O=C1NCC(O)=C1C=Nc1ccc(C2CCCCC2)cc1	none (no result: A1 inh)
O=C(c1ccc2c(c1)C(=O)c1ccccc1-2)c1ccccc1Br	none
COc1ccc(CC(N)C(=O)N[C@H]2[C@@H](O)[C@H](n3cnc4c(N(C)C)ncnc43)O[C@@H]2CO)cc1 (stereo not given in full)	A1 inh 58
Cc1ccc(N(CC(=O)N2CCCCCC2)S(=O)(=O)c2c(C)noc2C)cc1	none (no result: A1 inh)
O=c1oc2cc(O)ccc2cc1-c1cccc(Br)c1	none
CC(C)NC(=O)Nc1cccc2c1O[C@H](CN(C)S(=O)(=O)c1ccc(F)cc1)[C@H](C)CN([C@H](C)CO)C2=O	none (no result: A1 inh)
C[C@@H]1CN([C@@H](C)CO)C(=O)c2cccc(NC(=O)C3CCOCC3)c2O[C@H]1CN(C)Cc1ccccc1	none (no result: A1 inh)
COC(=O)Cn1c(Cl)nc2c1c(=O)n(C)c(=O)n2C	none
Cc1ccc(SC(=O)c2c(C)noc2-c2cc(C)on2)cc1	A1 inh 9.8
O=C(CSc1ccc(F)cc1Cl)C12CC3CC(CC(C3)C1)C2	none
COc1cccc(-c2cc(NCc3ccc4c(c3)OCO4)nc(N)n2)c1	BJeLR viability 60
O=C(O[C@H]1[C@H](Oc2ccccc2COC(=O)C2(O)C=CCCC2=O)O[C@H](CO)[C@@H](O)[C@@H]1O)c1ccccc1 (stereo not given in full)	BJeLR viability 58
CCOc1ccc(NC(=O)Cc2ccccc2OC)cc1	none
O=C(Nc1cccc(Br)c1)c1cccc2c1C(=O)c1ccccc1-2	A1 inh 26
OC(CN1CCN(c2cccc(Cl)c2)CC1)Cn1c2ccccc2c2ccccc21 (stereo not given)	none
C[C@H]1CN([C@@H](C)CO)C(=O)c2cc(NC(=O)C3CCCCC3)ccc2O[C@H]1CN(C)Cc1ccc(C(=O)O)cc1	none
c1ccc(-c2nc(C34CC5CC(CC(C5)C3)C4)cs2)cc1	none
C=C1C(C2(C)C=CC(=O)C(C)(C)C2CC(=O)OC)CC[C@@]2(C)[C@H](c3ccoc3)OC(=O)C3OC132 (stereo not given in full)	BJeLR viability 91
COc1ccc(S(=O)(=O)Nc2ccc3c(c2)C(=O)N([C@H](C)CO)C[C@@H](C)[C@H](CN(C)S(C)(=O)=O)O3)cc1	none
CC(C)c1ccc2c(c1)CCC1[C@](C)(C(=O)O)CCC[C@]21C (stereo not given in full)	none
CCOc1ccc(S(=O)(=O)N(CC(=O)NC2CC2)c2ccccc2)cc1	none
C[C@@H]1CN([C@@H](C)CO)C(=O)c2cccc(NC(=O)Nc3ccc(F)cc3)c2O[C@@H]1CN(C)C(=O)Nc1cccc2ccccc12	none (no result: A1 inh)
O=C(CC1(O)C(=O)Nc2ccccc21)CC1(O)C(=O)Nc2ccccc21 (stereo not given)	none
COc1cc(OC)cc(C(=O)n2nc(C)cc2C)c1	none
O=C1Cc2c([nH]c3ccc([N+](=O)[O-])cc23)-c2ccccc2N1	A1 inh 10
O=C1CC(=O)N(c2ccccc2)N1c1ccccc1	none
CC1CCC/C=C/C(=O)c2c(O)cc(O)cc2CC(=O)O1 (stereo not given)	none
CCCn1nc(NC(=O)c2cccc(Cl)c2)c2cc3cc(C)ccc3nc21	A1 inh 12
C[C@H]1CC[C@@H]2[C@@H](C(=O)c3c(O)c([C@]4(O)CC[C@@H](O)[C@H]5O[C@H]54)cn(O)c3=O)[C@@H](C)C=C[C@H]2C1	BJeLR viability 52.9, A1 inh 46.5
C[C@@H]1CN([C@H](C)CO)C(=O)c2cc(NS(=O)(=O)c3ccccc3)ccc2O[C@H]1CN(C)Cc1ccc(C(=O)O)cc1	none
C[C@@H]1CN([C@H](C)CO)C(=O)c2cc(NS(=O)(=O)c3ccc(F)cc3)ccc2O[C@@H]1CN(C)Cc1ccc(-c2ccccc2)cc1	none
C[C@@H]1CN([C@H](C)CO)C(=O)c2cccc(NS(=O)(=O)c3ccc(F)cc3)c2O[C@@H]1CN(C)Cc1ccc(Oc2ccccc2)cc1	none (no result: A1 inh)
COc1cc2ncnc(Nc3cccc(O)c3)c2cc1OC	A1 inh 12
COc1ccccc1C1CCN(S(=O)(=O)c2ccc(-c3csc(C)n3)s2)CC1	none
C[C@H](CO)N1C[C@H](C)[C@H](CN(C)Cc2ccc(C(F)(F)F)cc2)Oc2c(NC(=O)Nc3ccc(F)cc3)cccc2C1=O	none (no result: A1 inh)
CCCCc1c(O)c2cccc3c4ccccc4n(c1=O)c23	none
Nc1ncnc2c1cnn2-c1ccccc1	none
C[C@H]1CN([C@@H](C)CO)C(=O)c2cccc(NS(=O)(=O)c3cccs3)c2O[C@H]1CN(C)Cc1ccncc1	none (no result: A1 inh)
Cc1ccc(NC(=O)CSc2nc3c(sc4ccccc43)c(=O)n2CC2CCCO2)cc1C (stereo not given)	A1 inh 33
Cc1c(Cc2ccccc2)c(Cl)n2c(nc3ccccc32)c1C#N	BJeLR viability 64
CSc1nsc(SC)c1C(=O)NC(=O)Nc1ccc(Cl)cc1	none
CC(=O)O[C@@]1(C)[C@@H]2CC(=C(C)C)C(=O)C[C@@]2(C)CC[C@H]1OC(=O)C1(C)OC1C (stereo not given in full)	BJeLR viability 54
Cc1ccc(S(=O)(=O)Nc2ccc3c(c2)C(=O)N([C@H](C)CO)C[C@@H](C)[C@@H](CN(C)Cc2ccc(C(F)(F)F)cc2)O3)cc1	none
CC1CCCCN1C(=O)C1c2ccccc2Oc2ccccc21 (stereo not given)	none
